# Counter-ions that a name gives are not always drawn. ± gives the standard deviation.
# Test system: Jurkat
# Assay: cell count relative to DMSO control (fraction of control); higher = more cells (less growth inhibition)
# Conditions: 48 h
row,SMILES,cell count
1,CC(=O)OCC(CCn1cnc2cnc(N)nc21)COC(C)=O [Famciclovir] (concentration: 25 µM),0.465 ± 0.18
2,Clc1ccccc1CN1CCc2sccc2C1 [Ticlopidine·HCl] (concentration: 25 µM),0.752 ± 0.017
3,CCCC1O[C@@H]2C[C@H]3[C@@H]4CCC5=CC(=O)C=C[C@]5(C)[C@H]4[C@@H](O)C[C@]3(C)[C@]2(C(=O)CO)O1 (some centres not stated) [Budesonide] (concentration: 25 µM),0.799 ± 0.046
4,CC[C@H]1OC(=O)[C@H](C)[C@@H](O[C@H]2C[C@@](C)(OC)[C@@H](O)[C@H](C)O2)[C@H](C)[C@@H](O[C@@H]2O[C@H](C)C[C@H](N(C)C)[C@H]2O)[C@](C)(O)C[C@@H](C)CN(C)[C@H](C)[C@@H](O)[C@]1(C)O [Azithromycin] (concentration: 25 µM),0.628 ± 0.078
5,COc1cc2nc(N(C)CCCNC(=O)C3CCCO3)nc(N)c2cc1OC (configuration not stated) [Alfuzosin] (concentration: 25 µM),0.41 ± 0.14
6,CN[C@H]1CC[C@@H](c2ccc(Cl)c(Cl)c2)c2ccccc21 [Sertraline·HCl] (concentration: 2.5 µM),0.853 ± 0.12
7,CCCNC(C)C(=O)Nc1c(C)csc1C(=O)OC (configuration not stated) [Articaine·HCl] (concentration: 25 µM),0.738 ± 0.059
8,C[C@H]1O[C@@H](O[C@H]2[C@@H](O)C[C@H](O[C@H]3[C@@H](O)C[C@H](O[C@H]4CC[C@@]5(C)[C@H](CC[C@@H]6[C@@H]5C[C@@H](O)[C@]5(C)[C@@H](C7=CC(=O)OC7)CC[C@]65O)C4)O[C@@H]3C)O[C@@H]2C)C[C@H](O)[C@@H]1O [Digoxin] (concentration: 25 nM),0.175 ± 0.093
9,Clc1ccc(CSC(Cn2ccnc2)c2ccc(Cl)cc2Cl)cc1 (configuration not stated) [Sulconazole Nitrate] (concentration: 25 µM),0.923 ± 0.11
10,O=C1CCc2ccc(OCCCCN3CCN(c4cccc(Cl)c4Cl)CC3)cc2N1 [Aripiprazole] (concentration: 25 µM),0.89 ± 0.092
11,CC1(C)O[C@@H]2C[C@H]3[C@@H]4CCC5=CC(=O)C=C[C@]5(C)[C@@]4(F)[C@@H](O)C[C@]3(C)[C@]2(C(=O)CO)O1 [Triamcinolone Acetonide] (concentration: 25 µM),0.789 ± 0.084
12,Cc1[nH]c(=O)c(C#N)cc1-c1ccncc1 [Milrinone] (concentration: 25 µM),0.361 ± 0.085
13,CC1=C(C/C=C(\C)CCC[C@H](C)CCC[C@H](C)CCCC(C)C)C(=O)c2ccccc2C1=O [Phytonadione] (concentration: 25 µM),0.886 ± 0.1
14,CC(=O)OC(C)C[N+](C)(C)C (configuration not stated) [Methacholine Chloride] (concentration: 25 µM),0.921 ± 0.049
15,CCNC(=O)CCC/C=C\C[C@@H]1[C@@H](/C=C/[C@@H](O)CCc2ccccc2)[C@H](O)C[C@@H]1O [Bimatoprost] (concentration: 25 µM),0.307 ± 0.091
16,CCCCCCCCCC(=O)N[C@@H](Cc1c[nH]c2ccccc12)C(=O)N[C@H](CC(N)=O)C(=O)N[C@@H](CC(=O)O)C(=O)N[C@@H]1C(=O)NCC(=O)N[C@@H](CCCN)C(=O)N[C@@H](CC(=O)O)C(=O)N[C@H](C)C(=O)N[C@@H](CC(=O)O)C(=O)NCC(=O)N[C@H](CO)C(=O)N[C@@H]([C@H](C)CC(=O)O)C(=O)N[C@@H](CC(=O)c2ccccc2N)C(=O)O[C@@H]1C [Daptomycin] (concentration: 25 µM),0.917 ± 0.039
17,CCOc1ccc2ccccc2c1C(=O)N[C@@H]1C(=O)N2[C@@H]1SC(C)(C)[C@@H]2C(=O)O [Nafcillin·Na] (concentration: 25 µM),0.569 ± 0.13
18,CCCN[C@H]1CCc2nc(N)sc2C1 [Pramipexole Dihydrochloride Monohydrate] (concentration: 25 µM),0.631 ± 0.011
19,CCCc1cc(=O)[nH]c(=S)[nH]1 [Propylthiouracil] (concentration: 25 µM),0.981 ± 0.1
20,CC[C@@H]([C@H](C)O)n1ncn(-c2ccc(N3CCN(c4ccc(OC[C@@H]5CO[C@@](Cn6cncn6)(c6ccc(F)cc6F)C5)cc4)CC3)cc2)c1=O [Posaconazole] (concentration: 25 µM),1.016 ± 0.0028
21,CC(C)NCC(O)c1ccc(NS(C)(=O)=O)cc1 (configuration not stated) [Sotalol·HCl] (concentration: 25 µM),0.268 ± 0.17
22,Cc1nnc(C(C)C)n1C1C[C@H]2CC[C@@H](C1)N2CC[C@H](NC(=O)C1CCC(F)(F)CC1)c1ccccc1 (stereo in doubt) [Maraviroc] (concentration: 25 µM),0.668 ± 0.062
23,C[C@H](Cn1cnc2c(N)ncnc21)OCP(=O)(O)O [Tenofovir] (concentration: 2.5 µM),0.894 ± 0.016
24,CCOC(=O)O[C@]1(C(=O)OCCl)CC[C@H]2[C@@H]3CCC4=CC(=O)C=C[C@]4(C)[C@H]3[C@@H](O)C[C@@]21C [Loteprednol Etabonate] (concentration: 25 µM),1.08 ± 0.067
25,C[C@]12CCC(=O)C=C1[C@@H]1C[C@@H]1[C@H]1[C@@H]3[C@@H]4C[C@@H]4[C@@]4(CCC(=O)O4)[C@@]3(C)CC[C@@H]12 [Drospirenone] (concentration: 25 µM),0.692 ± 0.11
26,Cc1ccc(C)c(OCCCC(C)(C)C(=O)O)c1 [Gemfibrozil] (concentration: 25 µM),0.91 ± 0.048
27,N=C(N)N/N=C/c1c(Cl)cccc1Cl [Guanabenz Acetate] (concentration: 25 µM),0.34 ± 0.13
